# Results reported in publication PMC7862700, “An all-to-all approach to the identification of sequence-specific readers for epigenetic DNA modifications on cytosine”.
# Key:
# Assay in all cases: DAPPL (digital affinity profiling via proximity ligation, sequencing); 10 mM Tris-HCl pH 7.5, 50 mM NaCl, 1 mM DTT, 4% glycerol, room temperature, 30 min; GST-TFs on glutathione beads, 16-mer random dsDNA library, 0.1% formaldehyde crosslink after washing; high values mean tight binding
# Settings in all cases: protein: recombinant; tags: N-terminal GST; dsDNA, one strand shown
# ELK1 = biological target: T1, ELK1 (Homo sapiens, UniProt P19419 1-428)
# T1 sequence: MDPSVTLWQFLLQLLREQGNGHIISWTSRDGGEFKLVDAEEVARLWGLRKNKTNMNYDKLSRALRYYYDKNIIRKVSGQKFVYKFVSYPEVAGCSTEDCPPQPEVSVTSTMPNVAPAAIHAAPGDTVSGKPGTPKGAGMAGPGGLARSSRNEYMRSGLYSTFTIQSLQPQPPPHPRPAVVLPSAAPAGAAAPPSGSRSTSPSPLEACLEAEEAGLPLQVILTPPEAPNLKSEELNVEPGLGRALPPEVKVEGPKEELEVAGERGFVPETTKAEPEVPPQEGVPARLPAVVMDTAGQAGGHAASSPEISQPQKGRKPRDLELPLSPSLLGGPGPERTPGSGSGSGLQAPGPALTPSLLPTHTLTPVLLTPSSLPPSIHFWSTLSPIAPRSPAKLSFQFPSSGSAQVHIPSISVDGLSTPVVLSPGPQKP
# Outline: (§1)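 Sequencing on an Illumina NextSeq500 followed washing, crosslinking with 0.1% formaldehyde, proximity ligation (BsaI/T4 ligase, 1 h, 37 °C) and PCR amplification of pools that had been incubated for 30 min at room temperature with 200 nmole of a random double-stranded 16-mer DNA library in Tris/NaCl/DTT/glycerol buffer. Each pool held DNA-barcoded human transcription factors, expressed in yeast as GST fusions and captured on glutathione beads, plus a tag-only sample. Binding signal is a hexamer's read frequency for a factor divided by its frequency in the tag-only sample.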
# GABPA = biological target: T2, GABPA (Homo sapiens, UniProt Q06546 1-454)
# T2 sequence: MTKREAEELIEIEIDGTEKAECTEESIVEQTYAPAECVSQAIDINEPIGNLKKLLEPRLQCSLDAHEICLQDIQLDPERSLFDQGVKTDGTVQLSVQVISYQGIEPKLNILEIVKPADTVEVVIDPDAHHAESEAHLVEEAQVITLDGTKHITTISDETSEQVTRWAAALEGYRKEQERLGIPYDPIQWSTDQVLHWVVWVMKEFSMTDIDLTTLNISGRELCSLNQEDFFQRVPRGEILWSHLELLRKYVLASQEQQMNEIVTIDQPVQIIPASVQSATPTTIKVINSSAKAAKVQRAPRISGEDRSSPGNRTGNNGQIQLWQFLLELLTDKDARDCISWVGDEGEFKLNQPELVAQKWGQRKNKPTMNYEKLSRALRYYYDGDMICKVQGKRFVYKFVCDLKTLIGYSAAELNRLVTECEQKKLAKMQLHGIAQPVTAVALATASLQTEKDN
# Outline: as §1
# ERG = biological target: T3, ERG (Homo sapiens, UniProt P11308 1-479)
# T3 sequence: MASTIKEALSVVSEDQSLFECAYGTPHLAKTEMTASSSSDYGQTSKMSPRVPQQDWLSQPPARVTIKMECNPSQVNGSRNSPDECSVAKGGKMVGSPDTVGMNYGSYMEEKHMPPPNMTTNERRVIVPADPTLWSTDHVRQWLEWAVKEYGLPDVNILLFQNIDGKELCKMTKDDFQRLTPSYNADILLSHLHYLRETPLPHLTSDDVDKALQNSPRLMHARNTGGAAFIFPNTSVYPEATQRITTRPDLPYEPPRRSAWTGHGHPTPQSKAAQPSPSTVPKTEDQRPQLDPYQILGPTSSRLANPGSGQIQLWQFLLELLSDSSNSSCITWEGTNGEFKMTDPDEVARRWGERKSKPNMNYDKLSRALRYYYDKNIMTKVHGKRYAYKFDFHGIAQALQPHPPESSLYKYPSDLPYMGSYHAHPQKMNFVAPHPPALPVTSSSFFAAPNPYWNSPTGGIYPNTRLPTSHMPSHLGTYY
# Outline: as §1
# ELF1 = ELF1 (Homo sapiens, UniProt P32519 1-619)
# Sequence of ELF1 (P32519 whole entry): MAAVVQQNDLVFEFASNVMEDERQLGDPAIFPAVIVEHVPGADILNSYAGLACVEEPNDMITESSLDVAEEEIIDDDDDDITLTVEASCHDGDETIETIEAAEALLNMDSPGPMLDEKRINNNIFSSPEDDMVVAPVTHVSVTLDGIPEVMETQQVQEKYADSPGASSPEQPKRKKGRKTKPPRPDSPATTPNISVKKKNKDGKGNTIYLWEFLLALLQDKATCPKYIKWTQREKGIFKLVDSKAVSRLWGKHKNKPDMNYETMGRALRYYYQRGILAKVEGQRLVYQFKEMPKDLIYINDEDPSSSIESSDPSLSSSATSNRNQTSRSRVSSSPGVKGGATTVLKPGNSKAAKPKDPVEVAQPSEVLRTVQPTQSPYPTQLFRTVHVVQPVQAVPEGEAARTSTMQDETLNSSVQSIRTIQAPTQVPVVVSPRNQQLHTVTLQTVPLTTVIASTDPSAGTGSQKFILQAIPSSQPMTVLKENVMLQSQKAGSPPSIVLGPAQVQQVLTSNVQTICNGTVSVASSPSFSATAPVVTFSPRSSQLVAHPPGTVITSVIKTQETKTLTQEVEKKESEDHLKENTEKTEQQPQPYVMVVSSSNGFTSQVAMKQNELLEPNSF
# Outline: as §1
# EHF = biological target: T4, EHF (Homo sapiens, UniProt Q9NZC4 1-300)
# T4 sequence: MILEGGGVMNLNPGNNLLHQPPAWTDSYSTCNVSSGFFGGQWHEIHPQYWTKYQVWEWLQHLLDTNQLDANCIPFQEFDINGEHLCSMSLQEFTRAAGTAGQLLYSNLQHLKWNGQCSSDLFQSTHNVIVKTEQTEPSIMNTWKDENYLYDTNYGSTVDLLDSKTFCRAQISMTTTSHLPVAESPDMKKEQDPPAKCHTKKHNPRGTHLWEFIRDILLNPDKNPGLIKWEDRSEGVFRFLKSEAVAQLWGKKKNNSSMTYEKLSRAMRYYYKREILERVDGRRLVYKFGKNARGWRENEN
# Outline: as §1
# SPIB = SPIB (Homo sapiens, UniProt Q01892 1-262)
# Sequence of SPIB (Q01892 whole entry): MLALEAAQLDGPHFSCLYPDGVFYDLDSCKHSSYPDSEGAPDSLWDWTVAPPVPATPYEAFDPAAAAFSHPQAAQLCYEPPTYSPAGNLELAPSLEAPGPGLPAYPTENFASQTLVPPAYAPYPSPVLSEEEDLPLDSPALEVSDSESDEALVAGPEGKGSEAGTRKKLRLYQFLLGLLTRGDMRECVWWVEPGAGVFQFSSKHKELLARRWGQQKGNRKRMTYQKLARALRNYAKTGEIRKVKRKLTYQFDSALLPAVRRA
# Outline: as §1
# FEV = biological target: T5, FEV (Homo sapiens, UniProt Q99581 1-238)
# T5 sequence: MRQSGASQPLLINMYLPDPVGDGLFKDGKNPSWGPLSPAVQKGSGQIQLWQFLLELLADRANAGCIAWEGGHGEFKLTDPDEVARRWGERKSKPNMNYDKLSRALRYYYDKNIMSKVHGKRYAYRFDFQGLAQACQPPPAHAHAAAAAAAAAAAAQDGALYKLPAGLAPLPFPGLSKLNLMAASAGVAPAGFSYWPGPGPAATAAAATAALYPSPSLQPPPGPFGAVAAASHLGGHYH
# Outline: as §1
# ETV5 = ETV5 (Homo sapiens, UniProt P41161 1-510)
# Sequence of ETV5 (P41161 whole entry): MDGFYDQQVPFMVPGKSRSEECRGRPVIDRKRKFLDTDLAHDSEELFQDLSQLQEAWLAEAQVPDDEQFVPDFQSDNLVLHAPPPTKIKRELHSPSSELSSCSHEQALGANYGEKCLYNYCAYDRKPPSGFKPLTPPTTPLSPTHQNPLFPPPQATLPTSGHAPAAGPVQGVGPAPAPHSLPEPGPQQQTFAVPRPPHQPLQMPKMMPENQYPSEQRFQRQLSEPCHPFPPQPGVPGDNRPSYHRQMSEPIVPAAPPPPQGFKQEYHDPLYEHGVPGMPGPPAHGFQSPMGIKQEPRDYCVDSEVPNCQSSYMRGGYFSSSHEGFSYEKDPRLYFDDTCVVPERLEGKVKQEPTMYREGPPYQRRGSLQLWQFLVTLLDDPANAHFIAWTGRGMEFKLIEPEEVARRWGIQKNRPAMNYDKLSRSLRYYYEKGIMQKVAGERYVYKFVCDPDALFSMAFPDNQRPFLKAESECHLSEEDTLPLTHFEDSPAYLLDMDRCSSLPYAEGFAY
# Outline: as §1
# ELF4 = ELF4 (Homo sapiens, UniProt Q99607 1-663)
# Sequence of ELF4 (Q99607 whole entry): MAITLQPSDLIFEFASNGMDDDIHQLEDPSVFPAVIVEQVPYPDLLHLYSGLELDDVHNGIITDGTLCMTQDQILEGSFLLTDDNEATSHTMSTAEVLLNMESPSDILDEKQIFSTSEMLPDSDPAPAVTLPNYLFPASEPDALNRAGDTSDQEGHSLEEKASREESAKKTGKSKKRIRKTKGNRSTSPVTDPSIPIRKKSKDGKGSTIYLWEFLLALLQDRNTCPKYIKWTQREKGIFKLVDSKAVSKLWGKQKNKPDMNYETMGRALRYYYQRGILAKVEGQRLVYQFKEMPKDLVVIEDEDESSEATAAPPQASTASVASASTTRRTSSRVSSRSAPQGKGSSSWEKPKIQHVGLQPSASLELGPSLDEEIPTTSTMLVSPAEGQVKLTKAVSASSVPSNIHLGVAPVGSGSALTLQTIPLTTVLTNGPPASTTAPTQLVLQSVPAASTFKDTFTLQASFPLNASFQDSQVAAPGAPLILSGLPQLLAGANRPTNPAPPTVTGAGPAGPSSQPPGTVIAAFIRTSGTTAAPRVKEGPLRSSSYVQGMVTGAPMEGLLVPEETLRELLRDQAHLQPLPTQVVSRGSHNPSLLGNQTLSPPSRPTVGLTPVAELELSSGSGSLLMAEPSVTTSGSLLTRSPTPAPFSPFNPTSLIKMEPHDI
# Outline: as §1
# ELK4 = biological target: T6, ELK4 (Homo sapiens, UniProt P28324-2 1-405)
# T6 sequence: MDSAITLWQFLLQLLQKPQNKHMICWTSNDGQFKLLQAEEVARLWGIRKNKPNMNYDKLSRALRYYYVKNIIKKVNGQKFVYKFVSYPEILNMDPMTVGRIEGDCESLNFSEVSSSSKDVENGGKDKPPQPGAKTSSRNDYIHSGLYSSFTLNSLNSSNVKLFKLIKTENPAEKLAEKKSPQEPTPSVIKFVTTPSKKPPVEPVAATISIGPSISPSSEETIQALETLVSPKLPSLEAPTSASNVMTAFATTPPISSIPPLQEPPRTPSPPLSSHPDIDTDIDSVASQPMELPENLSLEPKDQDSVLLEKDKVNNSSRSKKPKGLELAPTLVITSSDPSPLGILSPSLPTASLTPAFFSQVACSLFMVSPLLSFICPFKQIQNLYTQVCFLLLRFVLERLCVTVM
# Outline: as §1
# ETV2 = biological target: T7, ETV2 (Homo sapiens, UniProt O00321 1-342)
# T7 sequence: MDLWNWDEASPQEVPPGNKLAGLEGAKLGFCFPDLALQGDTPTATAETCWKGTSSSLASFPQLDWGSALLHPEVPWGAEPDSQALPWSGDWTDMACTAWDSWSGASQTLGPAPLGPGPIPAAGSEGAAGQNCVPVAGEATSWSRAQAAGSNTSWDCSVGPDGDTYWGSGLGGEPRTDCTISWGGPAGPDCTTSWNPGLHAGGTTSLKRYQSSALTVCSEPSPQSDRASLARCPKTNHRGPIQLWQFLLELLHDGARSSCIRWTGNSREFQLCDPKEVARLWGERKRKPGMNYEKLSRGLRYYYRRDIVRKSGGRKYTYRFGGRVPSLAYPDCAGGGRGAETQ
# Outline: as §1
# ETV1 = ETV1 (Homo sapiens, UniProt P50549 1-477)
# Sequence of ETV1 (P50549 whole entry): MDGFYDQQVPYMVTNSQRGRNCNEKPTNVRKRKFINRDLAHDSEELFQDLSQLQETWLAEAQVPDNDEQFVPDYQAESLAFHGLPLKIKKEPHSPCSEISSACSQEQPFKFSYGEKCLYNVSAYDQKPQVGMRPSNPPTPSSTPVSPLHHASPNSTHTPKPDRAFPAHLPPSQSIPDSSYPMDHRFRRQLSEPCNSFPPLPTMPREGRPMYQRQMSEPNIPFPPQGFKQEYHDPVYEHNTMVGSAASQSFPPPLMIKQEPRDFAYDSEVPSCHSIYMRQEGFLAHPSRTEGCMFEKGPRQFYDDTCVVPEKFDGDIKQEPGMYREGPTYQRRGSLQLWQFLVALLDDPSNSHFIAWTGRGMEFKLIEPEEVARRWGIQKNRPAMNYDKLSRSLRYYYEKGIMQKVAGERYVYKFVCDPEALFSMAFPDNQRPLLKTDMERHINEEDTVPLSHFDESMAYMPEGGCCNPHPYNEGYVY
# Outline: as §1
# ERF = biological target: T8, ERF (Homo sapiens, UniProt P50548 1-548)
# T8 sequence: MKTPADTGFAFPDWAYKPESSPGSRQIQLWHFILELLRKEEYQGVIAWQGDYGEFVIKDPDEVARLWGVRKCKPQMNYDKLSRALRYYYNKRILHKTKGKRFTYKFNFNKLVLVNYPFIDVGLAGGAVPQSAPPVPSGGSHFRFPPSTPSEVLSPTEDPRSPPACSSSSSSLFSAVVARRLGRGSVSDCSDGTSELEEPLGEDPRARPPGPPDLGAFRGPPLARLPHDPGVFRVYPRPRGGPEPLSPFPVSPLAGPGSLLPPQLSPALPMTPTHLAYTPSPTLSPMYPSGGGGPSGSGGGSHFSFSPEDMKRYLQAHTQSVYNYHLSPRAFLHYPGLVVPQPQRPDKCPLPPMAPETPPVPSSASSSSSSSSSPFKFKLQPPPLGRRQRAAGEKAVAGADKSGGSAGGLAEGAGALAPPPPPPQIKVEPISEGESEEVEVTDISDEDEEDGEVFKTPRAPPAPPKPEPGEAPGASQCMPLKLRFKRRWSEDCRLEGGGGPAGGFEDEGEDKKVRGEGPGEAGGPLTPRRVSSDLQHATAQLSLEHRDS
# Outline: as §1
# ETV3L = biological target: T9, ETV3L (Homo sapiens, UniProt Q6ZN32 1-361)
# T9 sequence: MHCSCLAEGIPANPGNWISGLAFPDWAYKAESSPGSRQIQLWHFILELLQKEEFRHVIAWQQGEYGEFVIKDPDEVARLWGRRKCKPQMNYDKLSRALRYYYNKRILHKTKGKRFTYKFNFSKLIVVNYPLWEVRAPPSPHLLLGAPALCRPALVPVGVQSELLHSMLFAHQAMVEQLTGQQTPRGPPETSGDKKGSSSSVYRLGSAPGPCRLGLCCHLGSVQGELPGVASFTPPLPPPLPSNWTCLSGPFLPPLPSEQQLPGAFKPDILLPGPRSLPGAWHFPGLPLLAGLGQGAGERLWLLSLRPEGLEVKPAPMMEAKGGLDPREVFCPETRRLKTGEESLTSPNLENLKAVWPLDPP
# Outline: as §1
# ETS2 = biological target: T10, ETS2 (Homo sapiens, UniProt P15036 1-469)
# T10 sequence: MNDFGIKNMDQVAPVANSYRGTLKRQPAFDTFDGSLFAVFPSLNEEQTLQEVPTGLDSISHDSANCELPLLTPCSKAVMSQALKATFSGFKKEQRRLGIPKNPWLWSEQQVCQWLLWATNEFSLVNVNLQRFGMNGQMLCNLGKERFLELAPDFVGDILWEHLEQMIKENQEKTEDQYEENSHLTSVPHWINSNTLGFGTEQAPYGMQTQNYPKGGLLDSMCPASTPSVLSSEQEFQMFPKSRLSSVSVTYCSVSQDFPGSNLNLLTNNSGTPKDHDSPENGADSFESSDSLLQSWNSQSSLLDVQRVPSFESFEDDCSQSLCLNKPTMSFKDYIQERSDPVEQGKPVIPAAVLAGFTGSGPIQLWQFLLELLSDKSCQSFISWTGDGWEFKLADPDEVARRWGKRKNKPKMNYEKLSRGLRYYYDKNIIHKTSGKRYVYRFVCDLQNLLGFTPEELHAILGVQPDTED
# Outline: as §1
# SPDEF = biological target: T11, SPDEF (Homo sapiens, UniProt O95238 1-335)
# T11 sequence: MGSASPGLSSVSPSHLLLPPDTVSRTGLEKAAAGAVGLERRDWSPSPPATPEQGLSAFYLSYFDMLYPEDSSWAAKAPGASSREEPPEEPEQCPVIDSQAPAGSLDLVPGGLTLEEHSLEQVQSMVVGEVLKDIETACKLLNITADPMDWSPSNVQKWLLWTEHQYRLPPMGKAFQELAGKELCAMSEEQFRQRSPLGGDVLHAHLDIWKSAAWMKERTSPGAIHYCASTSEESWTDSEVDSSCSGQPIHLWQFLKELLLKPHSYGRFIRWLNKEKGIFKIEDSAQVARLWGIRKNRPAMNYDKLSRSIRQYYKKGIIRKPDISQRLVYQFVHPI
# Outline: as §1
# ETV7 = biological target: T12, ETV7 (Homo sapiens, UniProt Q9Y603 1-341)
# T12 sequence: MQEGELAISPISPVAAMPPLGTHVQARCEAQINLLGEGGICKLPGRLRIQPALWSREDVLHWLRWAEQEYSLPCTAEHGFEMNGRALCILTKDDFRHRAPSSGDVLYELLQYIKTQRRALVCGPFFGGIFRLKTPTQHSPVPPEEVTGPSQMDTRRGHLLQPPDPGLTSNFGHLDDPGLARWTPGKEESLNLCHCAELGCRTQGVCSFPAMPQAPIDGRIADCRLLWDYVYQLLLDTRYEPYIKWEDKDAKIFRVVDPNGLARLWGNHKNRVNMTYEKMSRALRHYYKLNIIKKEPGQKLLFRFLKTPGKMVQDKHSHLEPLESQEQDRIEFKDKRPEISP
# Outline: as §1
# ETV3 = biological target: T13, ETV3 (Homo sapiens, UniProt P41162-2 1-143)
# T13 sequence: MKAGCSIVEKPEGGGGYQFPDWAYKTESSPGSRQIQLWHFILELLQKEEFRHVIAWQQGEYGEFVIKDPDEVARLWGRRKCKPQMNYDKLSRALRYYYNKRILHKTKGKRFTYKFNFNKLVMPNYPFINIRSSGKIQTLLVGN
# Outline: as §1
# ETV6 = ETV6 (Homo sapiens, UniProt P41212 1-452)
# Sequence of ETV6 (P41212 whole entry): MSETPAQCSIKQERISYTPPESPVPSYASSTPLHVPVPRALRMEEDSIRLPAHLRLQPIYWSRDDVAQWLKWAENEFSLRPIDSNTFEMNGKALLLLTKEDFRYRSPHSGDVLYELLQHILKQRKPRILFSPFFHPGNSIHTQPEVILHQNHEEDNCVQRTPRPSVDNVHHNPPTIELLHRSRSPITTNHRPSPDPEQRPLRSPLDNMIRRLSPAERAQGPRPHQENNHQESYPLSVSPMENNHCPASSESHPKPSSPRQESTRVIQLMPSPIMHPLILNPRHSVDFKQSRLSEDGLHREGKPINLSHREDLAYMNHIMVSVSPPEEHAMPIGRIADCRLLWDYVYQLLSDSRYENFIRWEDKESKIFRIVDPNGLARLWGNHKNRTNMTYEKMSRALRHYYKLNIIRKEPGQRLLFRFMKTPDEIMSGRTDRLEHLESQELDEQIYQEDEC
# Outline: as §1
sequence,measurement,setting,value
TGCCCA,binding signal,ELK1,"1.23 fold enrichment (6-mer frequency, TF over GST control)"
same,binding signal,GABPA,"1.19 fold enrichment (6-mer frequency, TF over GST control)"
same,binding signal,ERG,"1.14 fold enrichment (6-mer frequency, TF over GST control)"
same,binding signal,ELF1,"1.16 fold enrichment (6-mer frequency, TF over GST control)"
same,binding signal,EHF,"1.08 fold enrichment (6-mer frequency, TF over GST control)"
same,binding signal,SPIB,"1.12 fold enrichment (6-mer frequency, TF over GST control)"
same,binding signal,FEV,"1.21 fold enrichment (6-mer frequency, TF over GST control)"
same,binding signal,ETV5,"1.2 fold enrichment (6-mer frequency, TF over GST control)"
same,binding signal,ELF4,"1.2 fold enrichment (6-mer frequency, TF over GST control)"
same,binding signal,ELK4,"1.25 fold enrichment (6-mer frequency, TF over GST control)"
same,binding signal,ETV2,"1.1 fold enrichment (6-mer frequency, TF over GST control)"
same,binding signal,ETV1,"1.03 fold enrichment (6-mer frequency, TF over GST control)"
same,binding signal,ERF,"1.12 fold enrichment (6-mer frequency, TF over GST control)"
same,binding signal,ETV3L,"1.12 fold enrichment (6-mer frequency, TF over GST control)"
same,binding signal,ETS2,"1.12 fold enrichment (6-mer frequency, TF over GST control)"
same,binding signal,SPDEF,"1.12 fold enrichment (6-mer frequency, TF over GST control)"
same,binding signal,ETV7,"1.23 fold enrichment (6-mer frequency, TF over GST control)"
same,binding signal,ETV3,"1.15 fold enrichment (6-mer frequency, TF over GST control)"
same,binding signal,ETV6,"1.14 fold enrichment (6-mer frequency, TF over GST control)"
